Measured values taken from PubChem BioAssay (Tox21).
Values joined by “and” are separate entries in the source; they are usually repeats but may differ in a detail not shown here. Identical values can stand only once. Records with an inconclusive call do not appear. Some compounds were tested as several samples or in several runs, with calls that do not always agree. Active and inactive are the calls of the source. Unless noted, the call rests on the fitted dose curve; in most records, active means well fitted curve in the direction sought with a large enough effect in the repeat runs; inconclusive means weak or mixed curves; inactive means no such curve, though single readings can be large; an effect the other way counts as inactive or inconclusive.

How the values were obtained:
[1] = qHTS assay to identify small molecule antagonists of the sonic hedgehog signaling (Shh) pathway (AID 1259369; calls by dose curve; further: nearly all actives have a fitted effect of over 45% in size; further: potency means the concentration at half of the fitted maximal effect)
In short: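 Screening used 3T3Gli1-Luc cells at 2,000 per well, compounds delivered in DMSO, and conditioned medium as agonist stimulus; plates incubated 24hr at 37 C and 5% CO2 before a 30min luciferase step.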

[2] = target: Estrogen receptor beta (Homo sapiens) (UniProt Q92731); assay: qHTS assay to identify small molecule agonists of the estrogen receptor beta (ER-beta) signaling pathway (AID 1259377; active means well fitted activation curve with a large enough effect in the signal ratio in the repeat runs, not every such curve was filed as active; the % refers to the signal ratio)
In short: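 Agonist mode cell assay in GripTite HEK293T cells expressing an ER-beta fusion that drives beta-lactamase from an Upstream Activator Sequence; 16 hr compound exposure at 37C, then 2 h LiveBLAzer B/G FRET substrate at room temperature, fluorescence read-out.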

[3] = target: Estrogen receptor beta (Homo sapiens) (UniProt Q92731); assay: qHTS assay to identify small molecule antagonists of the estrogen receptor beta (ER-beta) signaling pathway (AID 1259378; active means well fitted inhibition curve with a large enough effect in the signal ratio in the repeat runs, not every such curve was filed as active; the % refers to the signal ratio)
In short: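 ER-beta-UAS-bla HEK293T (GripTite) cells in 2% charcoal-stripped FBS medium were preincubated 6 hr at 37C, dosed with compound, then stimulated with 1 nM E2 (final) for 16 hr; beta-lactamase reporter read by B/G FRET fluorescence after 2 hr substrate loading.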

[4] = qHTS assay to identify small molecule agonists of the androgen receptor (AR) signaling pathway in the presence of an antagonist - cell viability counter screen (AID 1259379);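 further: MDA-kb2 human breast cancer cells carrying an MMTV luciferase reporter; series mostly up to about 92 µM; nearly all actives have a fitted effect of over 25% in size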
In short: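 In MDA-kb2 cells (human breast carcinoma, MMTV-luciferase), compounds at 15 concentrations plus 3.0uM nilutamide; 16 hr, 37C, 0% CO2; CellTiter-Fluor fluorescence read for viability.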

[5] = qHTS assay to identify small molecule agonists of the estrogen receptor beta (ER-beta) signaling pathway - cell viability counter screen (AID 1259380); further: nearly all actives have a fitted effect of over 30% in size
In short: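 Viability of ER-beta-UAS-bla HEK293T cells was determined by CellTiter-Glo luminescence following 16 hr treatment with test compounds at 37C.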

[6] = qHTS assay to identify small molecule antagonists of the estrogen receptor beta (ER-beta) signaling pathway - cell viability counter screen (AID 1259382); further: series mostly up to about 92 µM; nearly all actives have a fitted effect of over 55% in size
In short: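 Tox21 10K library tested in qHTS format on ER-beta-bla HEK293T cells stimulated with 1nM E2; 16 hr treatment at 37C. Same-well CellTiter-Glo luminescence served as the cell viability measure.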

[7] = target: Estrogen receptor (Homo sapiens) (UniProt P03372); assay: qHTS assay to identify small molecule agonists of the estrogen receptor alpha (ER-alpha) signaling pathway in the presence of an antagonist (AID 1259383; calls by dose curve; further: top concentration of the series differs between compounds; nearly all actives have a fitted effect of over 15% in size)
In short: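 In VM7Luc4E2 cells, 4,000 per well, compounds at 15 concentrations were co-incubated 22hr at 37C with 10.0nM final ICI-182,780. Luminescence from the stably transfected 4×ERE-luciferase reporter was recorded 30min after ONE-Glo addition.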

[8] = qHTS assay to identify small molecule agonists or antagonists of the thyroid stimulating hormone receptor (TSHR) signaling pathway - wild type cell line counter screen (AID 1259384; calls by dose curve)
In short: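 Wild-type HEK293 cells were plated 18 h at 37 C/5% CO2, pin-dosed with compound plus Ro20-1724 medium, held 30 min at room temperature, then given cAMP-d2 and anti-cAMP-cryptate; fluorescence was read after 1 h. Fifteen concentrations, triplicate.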

[9] = target: Thyrotropin receptor (Homo sapiens) (UniProt P16473); assay: qHTS assay to identify small molecule antagonists of the thyroid stimulating hormone receptor (TSHR) signaling pathway (AID 1259385; calls by dose curve; further: nearly all actives have a fitted effect of over 20% in size)
In short: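 TSHR-HEK293 cells were plated and held 18 h at 37C/5% CO2, then given compound plus Ro20-1724 and stimulated with TSH at 1.5 ng/mL final. After 30 min at room temperature, cAMP was detected with cAMP-d2/anti-cAMP-cryptate (1 h) by fluorescence.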

[10] = qHTS assay to identify small molecule agonists of the estrogen receptor alpha (ER-alpha) signaling pathway in the presence of an antagonist - cell viability counter screen (AID 1259386);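 further: series mostly up to about 92 µM; cells exposed to compounds for 22 h at 37 °C before the viability read; nearly all actives have a fitted effect of over 30% in size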
In short: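 Fluorescent CellTiter-Fluor viability signal from VM7Luc4E2 cells, with the reagent added during the final hour of a 22hr compound exposure at 37C in the presence of 10.0nM ICI-182,780.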

[11] = target: Progesterone receptor (Homo sapiens) (UniProt P06401); assay: qHTS assay to identify small molecule agonists of the progesterone receptor (PR) signaling pathway (AID 1346784; calls by dose curve; further: nearly all actives have a fitted effect of over 30% in size)
In short: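 Cells (PR-UAS-bla HEK 293T, GripTite) were plated in assay medium containing 2% charcoal-stripped FBS and incubated 6 hr. Test compounds in DMSO were added for 16 hr at 37C. FRET substrate was then loaded for 2 hr at room temperature before fluorescence reading.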

[12] = target: Progesterone receptor (Homo sapiens) (UniProt P06401); assay: qHTS assay to identify small molecule antagonists of the progesterone receptor (PR) signaling pathway (AID 1346795; active means well fitted inhibition curve with a large enough effect in the signal ratio in the repeat runs, not every such curve was filed as active; the % refers to the signal ratio; further: potency means the concentration at half of the fitted maximal effect)
In short: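 Antagonist mode: compounds tested against 1 nM (final) promegestone stimulation in HEK293T cells expressing PR-UAS-bla reporter, 16 hr at 37C, 5% CO2; beta-lactamase activity detected via B/G FRET substrate after 2 hr at room temperature.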

[13] = qHTS assay to identify small molecule antagonists of the progesterone receptor (PR) signaling pathway - cell viability counter screen (AID 1346798); further: series mostly up to about 92 µM; nearly all actives have a fitted effect of over 50% in size
In short: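 Counter screen for cytotoxicity: viability of PR-UAS-bla HEK293T cells was measured with CellTiter-Glo luminescence following 16 hr compound exposure in the presence of R5020.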

[14] = qHTS assay to identify small molecule agonists of the progesterone receptor (PR) signaling pathway - cell viability counter screen (AID 1346799; calls by dose curve; further: nearly all actives have a fitted effect of over 45% in size)
In short: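 Cells (PR-UAS-bla HEK293T) are plated at 3,000/well in 2% charcoal-stripped FBS medium, rested 6 hr, dosed and incubated 16 hr at 37C. CellTiter-Glo is then added and luminescence measured after 30 min at room temperature.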

[15] = qHTS assay to identify small molecule antagonists of the TGF-beta/Smad signaling pathway - cell viability counter screen (AID 1346824); further: nearly all actives have a fitted effect of over 50% in size
In short: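 SBE-bla HEK 293T cells were plated overnight at 37 C, then given compounds in DMSO plus TGF-beta1 (added as 0.25 ng/mL solution) for 5 hr. After the bla read, CellTiter-Glo was added to the same wells and luminescence read after 30 min at room temperature.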

[16] = qHTS assay to identify small molecule agonists of the TGF-beta/Smad signaling pathway - cell viability counter screen (AID 1346829); further: top concentration of the series differs between compounds; nearly all actives have a fitted effect of over 45% in size
In short: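 After overnight seating at 37 C and 5% CO2, reporter cells got compounds for 5 hr and FRET substrate for 2 hr; cell viability then came from CellTiter-Glo luminescence.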

[17] = qHTS assay to identify small molecule agonists of the TGF-beta/Smad signaling pathway (AID 1346859; active means well fitted activation curve with a large enough effect in the signal ratio in the repeat runs, not every such curve was filed as active; the % refers to the signal ratio; further: series mostly up to about 77 µM)
In short: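 Reporter line: HEK 293T with stably integrated SBE-controlled beta-lactamase. Compound exposure lasts 5 hr at 37 C and 5% CO2; substrate loading follows for 2 hr at room temperature, with emission read at 460 and 530 nm.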

[18] = target: Thyrotropin-releasing hormone receptor (Homo sapiens) (UniProt P34981); assay: qHTS assay to identify small molecule agonists of the thyrotropin-releasing hormone receptor (TRHR) signaling pathway (AID 1346891; calls by dose curve; further: series mostly up to about 58 µM)
In short: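 Cells: TRHR-Hek293, seeded and incubated 18 h. Dye loading: 2 h at 37 °C. Compound added from DMSO stock by pin tool. Read-out: kinetic calcium fluorescence over 3 min.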

[19] = target: Thyrotropin-releasing hormone receptor (Homo sapiens) (UniProt P34981); assay: qHTS assay to identify small molecule antagonists of the thyrotropin-releasing hormone receptor (TRHR) signaling pathway (AID 1346877; active means well fitted inhibition curve with a large enough effect in the repeat runs, not every such curve was filed as active; further: series mostly up to about 51 µM)
In short: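 In this cell-based calcium flux format, HEK293 cells expressing TRHR received test compound for 5 min before the agonist TRH (1 nM final). Dye loading lasted 2 h at 37 °C.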

[20] = target: Androgen receptor (Homo sapiens) (UniProt P10275); assay: qHTS assay to identify small molecule agonists of the androgen receptor (AR) signaling pathway in the presence of an antagonist (AID 1259381; calls by dose curve; further: nearly all actives have a fitted effect of over 15% in size)
In short: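 Here, 15-concentration compound series were pin-transferred onto MDA-kb2 MMTV-luciferase cells already dosed with nilutamide (3.0uM final). After 16hr at 37C, ONE-Glo was added and luminescence read 30min later at room temperature.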

Measured: Potency

Sequence of Estrogen receptor beta (Homo sapiens) (Q92731 whole entry, looked up, the tested form may be a part): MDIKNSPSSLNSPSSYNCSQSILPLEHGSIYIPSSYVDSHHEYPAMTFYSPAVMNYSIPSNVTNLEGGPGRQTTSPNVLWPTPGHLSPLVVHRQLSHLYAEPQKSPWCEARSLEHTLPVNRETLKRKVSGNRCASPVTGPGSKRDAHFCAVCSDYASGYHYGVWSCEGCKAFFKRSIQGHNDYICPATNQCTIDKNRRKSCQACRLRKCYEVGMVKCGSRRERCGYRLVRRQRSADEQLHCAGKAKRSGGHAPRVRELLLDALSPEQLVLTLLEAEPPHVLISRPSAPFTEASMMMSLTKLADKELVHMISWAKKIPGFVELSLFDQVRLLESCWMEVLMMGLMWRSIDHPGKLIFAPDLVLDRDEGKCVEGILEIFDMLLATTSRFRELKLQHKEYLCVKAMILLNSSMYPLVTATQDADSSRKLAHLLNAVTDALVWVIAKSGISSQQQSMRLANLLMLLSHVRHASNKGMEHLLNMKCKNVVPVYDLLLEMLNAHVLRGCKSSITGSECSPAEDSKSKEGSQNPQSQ
Sequence of Androgen receptor (Homo sapiens) (P10275 whole entry, looked up): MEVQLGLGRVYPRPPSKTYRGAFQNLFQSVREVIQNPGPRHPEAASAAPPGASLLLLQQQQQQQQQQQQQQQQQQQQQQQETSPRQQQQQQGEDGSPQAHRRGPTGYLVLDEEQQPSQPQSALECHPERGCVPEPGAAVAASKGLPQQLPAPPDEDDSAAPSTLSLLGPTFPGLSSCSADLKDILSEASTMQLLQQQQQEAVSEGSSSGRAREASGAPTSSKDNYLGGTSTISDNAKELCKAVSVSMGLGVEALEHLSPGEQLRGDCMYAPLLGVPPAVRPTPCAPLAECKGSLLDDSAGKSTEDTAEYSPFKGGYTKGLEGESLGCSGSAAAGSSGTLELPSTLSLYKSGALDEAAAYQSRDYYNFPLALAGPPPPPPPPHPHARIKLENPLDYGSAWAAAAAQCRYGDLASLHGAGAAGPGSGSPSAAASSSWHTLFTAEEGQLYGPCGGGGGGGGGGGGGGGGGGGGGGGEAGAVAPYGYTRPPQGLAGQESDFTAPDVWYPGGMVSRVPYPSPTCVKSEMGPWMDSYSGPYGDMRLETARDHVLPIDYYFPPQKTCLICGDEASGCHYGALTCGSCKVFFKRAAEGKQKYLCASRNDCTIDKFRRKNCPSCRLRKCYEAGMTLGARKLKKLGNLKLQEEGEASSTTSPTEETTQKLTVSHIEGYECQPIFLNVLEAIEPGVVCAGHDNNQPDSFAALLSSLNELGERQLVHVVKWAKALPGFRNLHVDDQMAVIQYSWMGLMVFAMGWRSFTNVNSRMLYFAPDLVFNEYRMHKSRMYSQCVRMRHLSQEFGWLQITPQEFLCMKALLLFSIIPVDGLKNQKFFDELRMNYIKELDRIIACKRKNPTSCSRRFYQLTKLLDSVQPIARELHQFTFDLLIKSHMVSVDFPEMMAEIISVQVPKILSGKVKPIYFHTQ
Sequence of Estrogen receptor (Homo sapiens) (P03372 whole entry, looked up): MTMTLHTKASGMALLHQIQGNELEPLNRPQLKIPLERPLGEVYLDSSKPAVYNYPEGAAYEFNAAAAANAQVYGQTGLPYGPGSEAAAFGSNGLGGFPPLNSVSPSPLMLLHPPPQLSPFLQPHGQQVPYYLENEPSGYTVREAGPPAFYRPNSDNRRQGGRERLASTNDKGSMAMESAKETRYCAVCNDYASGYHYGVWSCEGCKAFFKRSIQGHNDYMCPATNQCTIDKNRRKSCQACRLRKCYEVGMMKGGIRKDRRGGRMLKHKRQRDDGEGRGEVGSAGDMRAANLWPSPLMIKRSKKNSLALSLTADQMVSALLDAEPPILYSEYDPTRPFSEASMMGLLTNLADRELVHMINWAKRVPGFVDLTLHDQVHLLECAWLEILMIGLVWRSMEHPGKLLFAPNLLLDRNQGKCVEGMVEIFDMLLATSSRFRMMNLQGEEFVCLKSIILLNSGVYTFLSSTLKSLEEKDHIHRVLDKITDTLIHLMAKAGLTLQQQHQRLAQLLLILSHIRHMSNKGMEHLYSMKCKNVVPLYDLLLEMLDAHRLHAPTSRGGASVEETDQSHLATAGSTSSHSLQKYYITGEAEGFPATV
Sequence of Progesterone receptor (Homo sapiens) (P06401 whole entry, looked up): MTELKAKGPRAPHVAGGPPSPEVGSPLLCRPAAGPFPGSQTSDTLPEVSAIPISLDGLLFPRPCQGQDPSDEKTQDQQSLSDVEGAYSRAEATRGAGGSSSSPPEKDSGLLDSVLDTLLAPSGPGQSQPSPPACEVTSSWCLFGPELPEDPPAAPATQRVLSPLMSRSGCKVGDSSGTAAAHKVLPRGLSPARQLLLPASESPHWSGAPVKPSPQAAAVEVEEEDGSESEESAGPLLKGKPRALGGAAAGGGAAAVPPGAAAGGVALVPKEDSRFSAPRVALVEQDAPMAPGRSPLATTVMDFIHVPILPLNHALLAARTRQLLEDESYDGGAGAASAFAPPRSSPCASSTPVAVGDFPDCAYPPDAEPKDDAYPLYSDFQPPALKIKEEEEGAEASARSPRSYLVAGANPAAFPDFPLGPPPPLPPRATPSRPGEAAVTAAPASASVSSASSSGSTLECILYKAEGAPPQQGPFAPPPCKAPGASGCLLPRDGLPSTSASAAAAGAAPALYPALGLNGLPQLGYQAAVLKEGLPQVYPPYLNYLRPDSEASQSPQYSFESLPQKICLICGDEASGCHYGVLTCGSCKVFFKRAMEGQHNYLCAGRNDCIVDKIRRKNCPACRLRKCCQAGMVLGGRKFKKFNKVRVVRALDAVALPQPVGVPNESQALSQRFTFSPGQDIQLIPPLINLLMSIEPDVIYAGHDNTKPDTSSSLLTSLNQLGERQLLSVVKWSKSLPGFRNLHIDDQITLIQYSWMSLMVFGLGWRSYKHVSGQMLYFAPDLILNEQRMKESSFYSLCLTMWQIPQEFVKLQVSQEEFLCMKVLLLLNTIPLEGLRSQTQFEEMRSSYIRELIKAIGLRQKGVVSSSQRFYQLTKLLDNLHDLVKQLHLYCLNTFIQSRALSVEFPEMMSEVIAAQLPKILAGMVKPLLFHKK
Sequence of Thyrotropin receptor (Homo sapiens) (P16473 whole entry, looked up): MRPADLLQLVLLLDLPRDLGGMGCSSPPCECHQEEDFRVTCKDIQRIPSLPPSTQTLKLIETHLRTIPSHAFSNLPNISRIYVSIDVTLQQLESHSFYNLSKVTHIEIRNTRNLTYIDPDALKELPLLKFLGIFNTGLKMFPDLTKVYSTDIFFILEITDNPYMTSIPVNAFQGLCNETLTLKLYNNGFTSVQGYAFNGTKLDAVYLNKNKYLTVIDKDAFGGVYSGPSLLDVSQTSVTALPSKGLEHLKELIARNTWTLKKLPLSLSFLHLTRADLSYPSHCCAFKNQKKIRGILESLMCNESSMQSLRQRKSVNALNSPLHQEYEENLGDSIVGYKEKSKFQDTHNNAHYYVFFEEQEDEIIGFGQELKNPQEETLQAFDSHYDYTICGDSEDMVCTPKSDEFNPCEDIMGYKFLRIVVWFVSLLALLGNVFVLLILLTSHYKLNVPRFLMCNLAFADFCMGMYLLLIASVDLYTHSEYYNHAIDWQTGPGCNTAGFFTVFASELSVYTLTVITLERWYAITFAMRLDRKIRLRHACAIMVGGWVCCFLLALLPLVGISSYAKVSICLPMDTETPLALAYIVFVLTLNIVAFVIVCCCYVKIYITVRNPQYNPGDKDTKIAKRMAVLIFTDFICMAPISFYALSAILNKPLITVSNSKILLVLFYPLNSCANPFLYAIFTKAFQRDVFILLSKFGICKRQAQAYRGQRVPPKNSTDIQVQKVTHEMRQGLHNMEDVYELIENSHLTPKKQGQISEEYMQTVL
Sequence of Thyrotropin-releasing hormone receptor (Homo sapiens) (P34981 whole entry, looked up): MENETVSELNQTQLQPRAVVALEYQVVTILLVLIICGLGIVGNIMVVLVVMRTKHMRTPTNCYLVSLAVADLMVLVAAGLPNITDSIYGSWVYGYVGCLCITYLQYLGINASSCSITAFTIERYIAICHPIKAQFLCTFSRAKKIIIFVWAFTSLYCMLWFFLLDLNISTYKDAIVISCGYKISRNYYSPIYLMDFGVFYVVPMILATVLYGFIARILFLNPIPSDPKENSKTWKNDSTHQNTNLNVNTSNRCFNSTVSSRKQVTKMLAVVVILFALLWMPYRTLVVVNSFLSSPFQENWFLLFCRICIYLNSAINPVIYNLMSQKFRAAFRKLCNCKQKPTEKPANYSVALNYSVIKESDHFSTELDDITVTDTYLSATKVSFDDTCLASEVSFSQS

COc1cc(NC(=O)CC(C)=O)c(OC)cc1Cl
inactive: [1] | [2] | [3] | [4] | [5] | [6] | [7] | [8] | [9] | [10] | [11] | [12] | [13] | [14] | [15] | [16] | [17] | [18]

CC/C=C(\C(=O)N[C@@H]1C(=O)N2C(C(=O)OCOC(=O)C(C)(C)C)=C(COC(N)=O)CS[C@H]12)c1csc(N)n1
inactive: [1] | [2] | [3] | [4] | [5] | [6] | [7] | [8] | [9] | [10] | [11] | [12] | [13] | [14] | [15] | [16] | [17] | [19] | [18]

Cc1ccc([N+](=O)[O-])cc1N
inactive: [1] | [2] | [3] | [4] | [5] | [6] | [7] | [8] | [9] | [10] | [11] | [12] | [13] | [14] | [15] | [16] | [17] | [19] | [18]

CC(=O)CC(=O)N(C)C
inactive: [1] | [2] | [3] | [4] | [5] | [6] | [7] | [8] | [9] | [10] | [11] | [12] | [13] | [14] | [15] | [16] | [17] | [18]

CC(C)c1ccc(C(C)C)cc1
inactive: [1] | [2] | [3] | [4] | [5] | [6] | [7] | [8] | [9] | [10] | [11] | [12] | [13] | [14] | [15] | [16] | [17] | [18]

Cc1ccncc1
inactive: [1] | [2] | [3] | [4] | [5] | [6] | [7] | [8] | [9] | [10] | [11] | [12] | [13] | [14] | [15] | [16] | [17] | [18]

N#CCC(=O)O
inactive: [2] | [3] | [4] | [5] | [6] | [7] | [8] | [9] | [10] | [11] | [12] | [13] | [14] | [15] | [16] | [17] | [19] | [18]
inactive and 54.5 µM (active): [1]

O=C1C(N(CO)C(=O)NCO)N(CO)C(=O)N1CO (stereo not given)
inactive: [1] | [2] | [3] | [4] | [5] | [6] | [7] | [8] | [9] | [10] | [11] | [12] | [13] | [14] | [15] | [16] | [17] | [18]

CCCCCCC(=O)O
inactive: [1] | [2] | [3] | [4] | [5] | [6] | [7] | [8] | [9] | [10] | [11] | [12] | [13] | [14] | [15] | [16] | [17]

CC(C=O)Cc1ccc(C(C)(C)C)cc1 (stereo not given)
inactive: [1] | [2] | [3] | [4] | [5] | [20] | [6] | [8] | [9] | [10] | [11] | [12] | [13] | [14] | [15] | [16] | [17] | [19] | [18]

OCC(O)CS (stereo not given)
inactive: [1] | [2] | [3] | [4] | [5] | [20] | [6] | [7] | [8] | [9] | [10] | [11] | [12] | [13] | [14] | [15] | [16] | [17] | [19] | [18]

CCc1cccc(CC)c1N
inactive: [1] | [2] | [3] | [4] | [5] | [20] | [6] | [7] | [8] | [9] | [10] | [11] | [12] | [13] | [14] | [15] | [16] | [17]

C[Si](C)(C)N[Si](C)(C)C
inactive: [1] | [2] | [3] | [4] | [5] | [6] | [7] | [8] | [9] | [10] | [11] | [12] | [13] | [14] | [15] | [16] | [17]

CN=C(NC#N)NCCSCc1nc[nH]c1C
inactive: [1] | [2] | [3] | [4] | [5] | [6] | [7] | [8] | [9] | [10] | [11] | [12] | [13] | [14] | [15] | [16] | [17] | [19] | [18]

COc1c2ccoc2cc2oc(=O)ccc12
inactive: [1] | [2] | [3] | [4] | [5] | [6] | [7] | [8] | [9] | [10] | [11] | [13] | [14] | [15] | [16] | [17] | [18]
active: [12] 15.7 µM
